In experiment [1] the target is Cellular tumor antigen p53 (Homo sapiens) (UniProt P04637). Description: Primary qHTS for small molecule compounds that upregulate eGFP-tagged delta133p53alpha (in N-terminal) cells. (AID 2060322). Further: nearly all actives have a fitted effect of over 75% in size. Further: potency means the concentration at half of the fitted maximal effect.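 On activation: series mostly up to about 56 µM; 0% = DMSO vehicle and 100% = reference activator.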 The note with it: NCI-H358 eGFP-delta133p53alpha fluorescence, 24 h; activation: stronger effect = higher value. Summed up:
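NCI-H358 cells pre-induced 24 h with 10 ng/ml doxycycline to express N-terminal eGFP-delta133p53alpha, then dosed 24 h at 37C without doxycycline; fixed, Hoechst-stained, GFP intensity by laser scanning cytometry, normalized to DMSO (0%) and 57.5 uM 5-azacytidine (100%).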
For orientation: qHTS replaces the single test concentration by a dilution series.

The target in experiment [2] is Aldehyde dehydrogenase, mitochondrial (Homo sapiens) (UniProt P05091). In words: qHTS for Inhibitors of the Aldehyde Dehydrogenase Family (ALDH2) Primary screen (AID 2061308).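 Further: plate controls were vehicle for no effect and reference inhibitor for full effect; nearly all actives have a fitted effect of over 55% in size.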
The target of experiment [3] is Retinaldehyde dehydrogenase 3 (Homo sapiens) (UniProt P47895). Description: qHTS for Inhibitors of the Aldehyde Dehydrogenase Family (ALDH1A3) Validation screen (AID 2061312). Further: on the % scale 0 is the no-effect control and ±100 the full control effect; nearly all actives have a fitted effect of over 45% in size.
For experiment [4] the target is unchanged. Description: qHTS for Inhibitors of the Aldehyde Dehydrogenase Family (ALDH1A3) Primary screen (AID 2061315).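 Further: plate controls were DMSO vehicle for no effect and reference inhibitor for full effect.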
A short description of experiment [5]: BET inhibitor-based combinations targeting novel dependencies in MECOM-rearranged (r) AML: MV-4-11 cell line (AID 2202233). Further: nearly all actives have a fitted effect of over 45% in size. Further: potency means the concentration at half of the fitted maximal effect. The method, boiled down:
(§1)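 Normalized to DMSO and empty-well controls, the luminescence data from CellTiter-Glo after 48 hr drug exposure were fitted across 11 concentrations. Reported metrics are area under the dose-response curve and its Z-transformed form.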

The nature of experiment [6]: BET inhibitor-based combinations targeting novel dependencies in MECOM-rearranged (r) AML: HNT-34 cell line (AID 2202234).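 Further: plate controls were vehicle wells for no effect and cell-free wells for full effect; nearly all actives have a fitted effect of over 35% in size.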 The method, boiled down: as §1
A short description of experiment [7]: BET inhibitor-based combinations targeting novel dependencies in MECOM-rearranged (r) AML: UCSD-AML1 cell line (AID 2202235).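 Further: series mostly up to about 46 µM; plate controls were DMSO vehicle wells for no effect and blank wells for full effect; nearly all actives have a fitted effect of over 40% in size.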 Summed up:
as §1

Experiment [8] in a line: BET inhibitor-based combinations targeting novel dependencies in MECOM-rearranged (r) AML: AML-191 cell line (AID 2202236; further: nearly all actives have a fitted effect of over 35% in size; further: potency means the concentration at half of the fitted maximal effect). The method, boiled down: (§2)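 Here, 11-point titrations of each agent were applied to 500 seeded cells and incubated 48 hr; CellTiter-Glo signal, scaled against DMSO and empty wells, was integrated as AUC, then Z-scored within the individual line.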
The nature of experiment [9]: BET inhibitor-based combinations targeting novel dependencies in MECOM-rearranged (r) AML: AML-194 cell line (AID 2202237;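 further: plate controls were vehicle wells for no effect and wells without cells for full effect; nearly all actives have a fitted effect of over 40% in size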). The method, boiled down: as §2
Experiment [10] in a line: BET inhibitor-based combinations targeting novel dependencies in MECOM-rearranged (r) AML: OCI-AML3 cell line (AID 2202232). Further: nearly all actives have a fitted effect of over 35% in size. Further: potency means the concentration at half of the fitted maximal effect. Particulars: Potency: OCI-AML3 viability. Summed up: as §2
The nature of experiment [11]: BET inhibitor-based combinations targeting novel dependencies in MECOM-rearranged (r) AML: SET-2 cell line (AID 2202231). Further: nearly all actives have a fitted effect of over 35% in size. Further: potency means the concentration at half of the fitted maximal effect.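 On viability: plate controls were DMSO treated cells for no effect and wells without cells for full effect.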 The note with it: SET-2 AML cells viability, CellTiter-Glo luminescence, 48 h; viability: stronger effect = lower value, concentration not given here. The method, boiled down: as §2
On the technique in general: Cellular ATP, detected with luciferase, serves as a proxy for viable cell number.

The structures appear in SMILES notation. Values joined by “and” are separate entries in the source; they are usually repeats but may differ in a detail not shown here. Equal values may be shown once. Records with an inconclusive call do not appear. A number with no mark means an inactive call. Active and inactive are the calls of the source. The call rests on the fitted dose curve; in most records, active means well fitted curve in the direction sought with a large enough effect; inconclusive means small, poorly fitted or top-dose-only effect, or another doubt; inactive means no such curve, though single readings can be large; an effect the other way counts as inactive or inconclusive.

Cellular tumor antigen p53 (Homo sapiens), sequence (P04637 whole entry, looked up): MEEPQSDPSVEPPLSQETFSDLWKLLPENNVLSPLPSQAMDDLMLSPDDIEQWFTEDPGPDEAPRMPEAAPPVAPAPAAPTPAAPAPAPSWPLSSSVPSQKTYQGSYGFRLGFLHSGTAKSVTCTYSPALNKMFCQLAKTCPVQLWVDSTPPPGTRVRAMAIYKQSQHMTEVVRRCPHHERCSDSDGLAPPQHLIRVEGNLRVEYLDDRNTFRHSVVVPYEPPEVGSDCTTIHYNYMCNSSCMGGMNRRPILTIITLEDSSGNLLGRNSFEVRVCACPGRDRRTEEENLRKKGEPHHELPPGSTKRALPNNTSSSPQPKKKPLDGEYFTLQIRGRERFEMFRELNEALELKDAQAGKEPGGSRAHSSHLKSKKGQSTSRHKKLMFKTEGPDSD

Turning to `CCc1c(C(=O)C(N)=O)c2c(OCC(=O)OC)cccc2n1Cc1ccccc1`, in [1], the activation was -15.3%. In addition, the Potency entry in experiment [2], in [3] and in experiment [4] was “inactive” in each case.
On to `c1ccc(C2(c3ccccc3)OC[C@@H]([C@H]3CCCCN3)O2)cc1`, for which the activation in [1] was 2.86%. Also, the Potency entry in experiment [2], in experiment [3] and in experiment [4] was “inactive” throughout.
Consider `COc1cc(CCNCc2ccccc2O)c(OC)cc1C#N`, for which the activation in experiment [1] was -6.21%. Also, the Potency result in experiment [2], in [3] and in experiment [4] was “inactive” throughout.
Turning to `CN(C)CCc1c[nH]c2ccc(CN3CCN(C)S3(=O)=O)cc12`, in experiment [1], the activation is -4.3%. The Potency entry in experiment [2], in experiment [3] and in experiment [4] was “inactive” throughout.
On to `CN1C2CCC1CC(OC(=O)N1Cc3ccccc3NC1=O)C2` (stereo not given), for which the activation in experiment [1] is 1.43%. The Potency result in experiment [2], in [3] and in experiment [4] was “inactive” each time.
As to `CN(Cc1cccc(-c2ccncc2)c1)C(=O)Oc1ccc(-c2ccc(C(N)=O)cc2)cc1`, in [1], the activation is -8.11%. In addition, the Potency entry in experiment [2], in [3] and in experiment [4] was “inactive” each time.
Regarding `N#Cc1ccccc1-c1cc(-c2ccccn2)cn(-c2ccccc2)c1=O`, the activation in experiment [1] is 10.5%. The Potency entry in [2], in experiment [3] and in experiment [4] was “inactive” throughout.
In the case of `CN(C(=O)C(c1ccccc1)c1ccccc1)[C@H](CN1CC[C@H](O)C1)c1ccccc1`, the activation in [1] was 14.8%. The Potency entry in [2], in experiment [3] and in experiment [4] was “inactive” each time.
On to `CN1CCCCC1Cn1cc(C(=O)c2cc([N+](=O)[O-])ccc2I)c2ccccc21` (stereo not given), for which the activation in experiment [1] was 23.9%. In addition, the Potency result in experiment [2], in experiment [3] and in experiment [4] was “inactive” each time.
`C1=C2CCCN[C@H]2[C@@H]2C[C@H]1[C@H]1CCCCN1C2`: in experiment [1], the activation is -9.55%. The Potency entry in [2], in experiment [3] and in [4] was “inactive” each time.
For the compound `Cc1ccc(-n2nccn2)c(C(=O)N2CCN(c3nc4cc(Cl)ccc4o3)CCC2C)c1` (stereo not given), the activation in [1] is -12.4%. The Potency entry in experiment [2], in [3] and in experiment [4] was “inactive” throughout.
In the case of `CCOC(=O)C1(CCc2ccccc2)CCN(Cc2ccc(NC(C)=O)cc2)CC1`, the activation in experiment [1] is -12.4%. Moreover, the Potency entry in [2], in experiment [3] and in experiment [4] was “inactive” throughout.
As for `NCCCCCNC1(c2ccccc2)CCCCC1`, the activation in experiment [1] was -6.68%. Also, the Potency entry in experiment [2], in experiment [3] and in [4] was “inactive” in each case.
`COC1C=CC23c4cc5c(cc4COC2(O)CN(C)C3C1)OCO5` (stereo not given): the activation in experiment [1] is -5.36%. The Potency entry in [2] and in experiment [4] was “inactive” in each case.
With `Cc1ccccc1-n1c(Cn2ncc3c(N)ncnc32)nc2cccc(C)c2c1=O`, the activation in experiment [1] was 66.5% and 6.21%. Further, the Potency result in experiment [2], in experiment [3], in experiment [4], in [6], in experiment [7] and in experiment [8] was “inactive” in each case. Moreover, the Potency result in experiment [9] is “inactive”. The Potency in experiment [5] is 8330 nM (active).
Regarding `CC(=O)OC[C@]12C[C@H](OC(C)=O)C(C)=C[C@H]1O[C@@H]1[C@H](O)[C@@H](O)[C@@]2(C)[C@]12CO2`, the Potency in experiment [1] was 467 nM (active). Further, the Potency result in experiment [2] and in experiment [4] was “inactive” in each case.
In the case of `C[C@]12CC[C@H]3[C@@H](CCC4=C/C(=N/OCC(=O)O)CC[C@@]43C)[C@@H]1CC[C@@H]2O`, in [1], the activation was 13.7%. The Potency entry in [2] and in experiment [4] was “inactive” each time.
`CCc1nn(C)c(C(=O)NCc2ccc(Oc3ccc(C)cc3)cc2)c1Cl`: the activation in [1] was 1.43%. For the same compound, the Potency result in experiment [2], in experiment [3] and in [4] was “inactive” throughout.
With `CN1CCc2cc3c(cc2C1C1OC(=O)c2c1ccc1c2OCO1)OCO3` (stereo not given), in experiment [1], the activation was -26%. In addition, the Potency result in experiment [2] and in experiment [4] was “inactive” throughout.
In the case of `CC(=O)N(C)c1cccc(-c2ccnc3c(C(=O)c4cccs4)cnn23)c1`, the activation in experiment [1] is -3.13% and 5.73%. Also, the Potency entry in [2], in [3] and in experiment [4] was “inactive” in each case.
On to `CCCCC1C(=O)NC(=O)N(C2CCCCC2)C1=O` (stereo not given), for which the activation in experiment [1] is 17%. Also, the Potency entry in experiment [2] and in experiment [4] was “inactive” in each case.
Take `CC1=C2C[C@H]3[C@@H](CC=C4C[C@@H](O)CC[C@@]43C)[C@@H]2CC[C@]12O[C@@H]1C[C@H](C)CN[C@H]1[C@H]2C`: the activation in [1] is 2.39%. In addition, the Potency entry in experiment [2], in experiment [3], in experiment [4], in [10] and in experiment [7] was “inactive” each time.
As to `O=C1C=CC[C@@H]2[C@H]3CCCN4CCC[C@@H](CN12)[C@@H]34`, in experiment [1], the activation was -8.56% and -6.68%. The Potency entry in experiment [2], in experiment [3], in experiment [4], in experiment [10], in experiment [5] and in [6] was “inactive” in each case. The Potency entry in experiment [7], in [8] and in [9] was “inactive” each time. The viability in experiment [11] is 108%.
As to `CN(C)c1cc2c(cc1Sc1nc3c(N)nccc3n1CCNCC(C)(C)C)OCO2`, in experiment [1], the activation is 5.25%. The Potency entry in [2], in [3] and in [4] was “inactive” each time. Besides, the Potency in experiment [11] is 1320 nM (active); in [10], 1180 nM (active); in [5] it was 662 nM (active).
Turning to `Cc1c(Cl)c(OCC(=O)N2CCN(C)CC2)nc2sc(C(=O)NC3CC3)c(N)c12`, in experiment [1], the activation was 5.25%. For the same compound, the Potency entry in experiment [2], in [3] and in [4] was “inactive” each time.
`C/C=C(\C)C(=O)OC1C(C)OC(OC2C(C)OC(OC3CCC4(C)C(=CCC5C4CCC4(C)C(C(C)OC6OC(COC7OC(CO)C(O)C(O)C7O)C(O)C(O)C6O)CCC54O)C3)CC2OC)C(O)C1OC` (stereo not given): in [1], the activation is 0.763%. Also, the Potency entry in [2] and in experiment [4] was “inactive” throughout.
Regarding `CCC1(O)CCC2C3CCC4=CC(=O)CCC4C3CCC21CC` (stereo not given), the activation in [1] was -2.33%. The Potency result in experiment [2] and in [4] was “inactive” each time.
Turning to `C[C@@H]1CN(Cc2ccc(F)cc2)CCN1C(=O)COc1ccc(Cl)cc1NC(N)=O`, the activation in experiment [1] was 1.91%. In addition, the Potency result in experiment [2], in experiment [3], in experiment [4] and in experiment [7] was “inactive” each time. Besides, the results for the Potency in [5] and in [8] were 14800 nM (active) and 7420 nM (active), respectively.

In general, viability refers to a read-out of living cells in per cent, often relative to untreated cells.

These data come from PubChem BioAssay (NCATS).
